This passage reports Potency results from PubChem BioAssay (NCATS).

“And” between values parts separate entries of the source, which are not always exact repeats. Identical values can stand only once. Records with an inconclusive call do not appear. The source made the active and inactive calls. The call rests on the fitted dose curve; in most records, active means well fitted curve in the direction sought with a large enough effect; inconclusive means small, poorly fitted or top-dose-only effect, or another doubt; inactive means no such curve, though single readings can be large; an effect the other way counts as inactive or inconclusive.

The nature of test [1]: Viability qHTS for spleen associated tyrosine kinase inhibitor (SYKi) naive MV4-11 cells (AID 1963823). Further: nearly all actives have a fitted effect of over 40% in size. The method in brief: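 qHTS, SYK inhibitor-naive MV4-11; 500 cells/well; 72 hr compound exposure, 37 C; CellTiter-Glo added, 10 min RT; luminescence read.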
In general terms: Quantitative high-throughput screening tests each substance at several concentrations.

The nature of test [2]: Viability qHTS for spleen associated tyrosine kinase inhibitor (SYKi) drug resistant MV4-11 cells (AID 1963824). Further: nearly all actives have a fitted effect of over 35% in size. In short, it runs like this: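 SYK-inhibitor-resistant MV4-11 AML cells were seeded at 500 per well onto compound and cultured 72 hours (37 °C, 5% CO2). CellTiter-Glo was then added, and after 10 min at room temperature, luminescence gave viability.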
A short description of test [3]: Cellular viability qHTS for adrenocortical cancer (ACC) cell line NCI-H295R (AID 1963990). Further: nearly all actives have a fitted effect of over 60% in size. The method in brief: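 Adrenocortical carcinoma cells, suspended at 300 000 cells/mL in serum-free DMEM plus ITS, rested overnight before pin transfer of compound. After two days' incubation, ATP-dependent luminescence was recorded and curve-fitted.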
The nature of test [4]: Quantitative highthroughput screen to assess conditional lethalithy of NOMO1 cells grown in RPMI1640 with untreated serum (RPMI+s) (AID 1963876). Further: nearly all actives have a fitted effect of over 35% in size. In short, it runs like this: (§1)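 Each medium arm—HPLM with 10% dialyzed FBS, or RPMI1640 with 5 mM glucose and 10% untreated or dialyzed FBS—was screened against an 11-point, 3-fold compound titration for 48 h at 37 °C, with CellTiter-Glo luminescence as endpoint.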

A short description of test [5]: Quantitative highthroughput screen to assess conditional lethalithy of NOMO1 cells grown in RPMI1640 with dialyzed fetal bovine serum (RPMI+ds) (AID 1963877). Further: nearly all actives have a fitted effect of over 30% in size. In short, it runs like this:
as §1

Test [6] is described as follows: Quantitative highthroughput screen to assess conditional lethalithy of NOMO1 cells grown in Human Plasma-Like Medium with dialyzed fetal bovine serum (HPLM+ds) (AID 1963878). Further: nearly all actives have a fitted effect of over 35% in size. The method in brief:
as §1

A short description of test [7]: Quantitative highthroughput screen to assess conditional lethalithy of P12 Ichikawa cells grown in Human Plasma-Like Medium with dialyzed fetal bovine serum (HPLM+ds) (AID 1963879). Further: nearly all actives have a fitted effect of over 35% in size. To be noted: Potency: viability. In short, it runs like this: as §1
A short description of test [8]: Quantitative highthroughput screen to assess conditional lethalithy of P12 Ichikawa cells grown in RPMI1640 with dialyzed fetal bovine serum (RPMI+ds) (AID 1963880). Further: nearly all actives have a fitted effect of over 35% in size. To be noted: Potency: P12-Ichikawa viability. The method in brief:
as §1

A short description of test [9]: Quantitative highthroughput screen to assess conditional lethalithy of P12 Ichikawa cells grown in RPMI1640 with untreated serum (RPMI+s) (AID 1963881). Further: nearly all actives have a fitted effect of over 35% in size. To be noted: Potency: viability. In short, it runs like this:
as §1

Test [10] is described as follows: Quantitative highthroughput screen to assess conditional lethalithy of SEM cells grown in Human Plasma-Like Medium with dialyzed fetal bovine serum (HPLM+ds) (AID 1963882). Further: nearly all actives have a fitted effect of over 35% in size. The method in brief: as §1
The nature of test [11]: Quantitative highthroughput screen to assess conditional lethalithy of SEM cells grown in RPMI1640 with unreated serum (RPMI+s) (AID 1963883). Further: nearly all actives have a fitted effect of over 35% in size. In short, it runs like this:
as §1

The nature of test [12]: Quantitative highthroughput screen to assess conditional lethalithy of SEM cells grown in RPMI1640 with dialyzed fetal bovine serum (RPMI+ds) (AID 1963884). Further: nearly all actives have a fitted effect of over 35% in size. In short, it runs like this: as §1
A short description of test [13]: Cellular viability qHTS for adrenocortical cancer (ACC) cell line SW-13 (AID 1963989). Further: nearly all actives have a fitted effect of over 65% in size. To be noted: SW-13 ACC cells viability, CellTiter-Glo, 48 h; activity (max response): active compounds read low. The method in brief:
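IC50 and maximal-response values come from four-parameter logistic fits of titration data. SW-13 cells in serum-free medium received compounds (up to 46 uM final) for 48 h before CellTiter-Glo luminescence.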
Potency means the concentration at half of the fitted maximal effect.

Regarding `O=C(c1ccc(Nc2nc(C3CC3)cn3c(-c4cn[nH]c4)cnc23)c(F)c1)N1CCOCC1`, the Potency is 1.05 µM (active) in test [1], 1.66 µM (active) in [2] and 7.94 µM (active) in [3].

`CCN(CC)Cc1ccc2cc(COC(=O)Nc3ccc(C(=O)NO)cc3)ccc2c1`: the Potency in test [1] was 291 nM (active) and 468 nM (active); in test [4], 3.72 µM (active); in [5], 3.72 µM (active); in test [6] it was 2.96 µM (active); in [7], 2.35 µM (active); in test [8], 2.35 µM (active). Besides, the Potency was 2.35 µM (active) in test [9]; 1.66 µM (active) in [10]; 2.09 µM (active) in test [11]; 1.87 µM (active) in test [12]; 2.82 µM (active) in test [13]; 1.78 µM (active) in test [3].

Regarding `NC(=O)C1(N2CCCCC2)CCN(CCCN2c3ccccc3CCc3ccc(Cl)cc32)CC1`, the Potency was 8.41 µM (active) in test [1], 8.41 µM (active) in [2] and 2.91 µM (active) in test [3].

In the case of `CCS(=O)(=O)CCn1c([N+](=O)[O-])cnc1C`, the Potency entry in test [1] and in [2] was “inactive” in each case. In addition, the Potency in test [3] was 25.9 µM (active).

As for `O=C1Nc2ccc(I)cc2/C1=C/c1cc(Br)c(O)c(Br)c1`, the Potency in test [1] was 18.6 µM (active); in test [2], 14.8 µM (active). Also, in test [3], the Potency result was “inactive”.

As to `COCCn1c2c([n+](Cc3cnccn3)c1C)C(=O)c1ccccc1C2=O`, the Potency in [1] is 0.0093 µM (active); in [4], 0.132 µM (active); in test [5], 0.105 µM (active); in [6], 0.0662 µM (active); in test [7] it was 0.235 µM (active); in test [8] it was 0.187 µM (active). The Potency in [9] is 0.166 µM (active); in [10] it was 0.0166 µM (active); in test [11] it was 0.0662 µM (active); in test [12], 0.0418 µM (active); in test [3], 2.82 µM (active).

Take `C=CC(=O)Nc1ccc2ncnc(Nc3ccc(OCc4cccc(F)c4)c(Cl)c3)c2c1`: the Potency is 5.8 µM (active) and 5.9 µM (active) in [1]; 2.64 µM (active) in test [4]; 3.32 µM (active) in [5]; 2.35 µM (active) in test [6]; 7.43 µM (active) in [7]; 7.43 µM (active) in test [8]. The Potency in test [9] was 7.43 µM (active); in [10], 7.43 µM (active); in test [11], 7.43 µM (active); in test [12], 8.33 µM (active); in test [13] it was 0.631 µM (active); in test [3] it was 6.31 µM (active).
